According to PubChem BioAssay (Tox21):
Values without a mark were called inactive. Records with an inconclusive call do not appear. Where a call stands in place of a potency, no number is given. Active and inactive are the calls of the source. Unless noted, calls follow the shape of the full dose curve.

Columns and labels:
[1] = Nuclear factor erythroid 2-related factor 2/antioxidant responsive element (Nrf2/ARE) small molecule agonists: qHTS cell viability counter screen in human keratinocytes (AID 1919968; active = well fitted curve in the direction sought with a large enough effect in the repeat runs; an effect the other way counts as inactive or inconclusive; also: nearly all actives have a fitted effect of over 55% in size; also: potency is read from the fitted curve at half-maximal effect)
Summary of the method: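 CellTiter-Fluor fluorescence, read 1 h after reagent, gave viability in the same wells as the ARE-luciferase assay. KeratinoSens cells (1,500/well) had 23 h compound exposure at 37 C/5% CO2 following 5 h plating.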

[2] = Nuclear factor erythroid 2-related factor 2/antioxidant responsive element (Nrf2/ARE) small molecule agonists: luciferase reporter gene qHTS assay in human keratinocytes (AID 1919969); also: nearly all actives have a fitted effect of over 35% in size; also: potency is read from the fitted curve at half-maximal effect
[3] = molecular target: Gonadotropin-releasing hormone receptor (Homo sapiens) (UniProt P30968); experiment: Human gonadotropin-releasing hormone receptor (GnRHR) small molecule agonists, calcium flux assay in GnRHR-HEK293 cells (AID 1920063); also: nearly all actives have a fitted effect of over 35% in size
Gonadotropin-releasing hormone receptor (Homo sapiens), sequence (P30968 whole entry, looked up): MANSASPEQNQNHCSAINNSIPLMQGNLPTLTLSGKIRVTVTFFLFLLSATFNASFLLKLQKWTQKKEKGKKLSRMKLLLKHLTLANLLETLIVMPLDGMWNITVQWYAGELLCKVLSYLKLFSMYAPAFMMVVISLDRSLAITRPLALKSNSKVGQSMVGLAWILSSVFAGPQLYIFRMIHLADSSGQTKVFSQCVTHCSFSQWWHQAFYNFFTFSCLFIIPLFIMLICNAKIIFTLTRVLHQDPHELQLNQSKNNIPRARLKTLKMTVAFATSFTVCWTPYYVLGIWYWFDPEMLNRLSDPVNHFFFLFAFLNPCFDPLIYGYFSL
Summary of the method: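 Agonist mode: compounds at 15 concentrations, in triplicate, went onto calcium dye-loaded GnRHR-HEK293 cells. Intracellular calcium was then followed as 480/540 nm fluorescence at 1 s intervals over 3 min.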

[4] = molecular target: KiSS-1 receptor (Homo sapiens) (UniProt Q969F8); experiment: Human kisspeptin (KISS1R) small molecule agonists, calcium flux assay in KISS1R-HEK293 cells (AID 1920064; active = well fitted curve in the direction sought with a large enough effect in the repeat runs; an effect the other way counts as inactive or inconclusive)
KiSS-1 receptor (Homo sapiens), sequence (Q969F8 whole entry, looked up): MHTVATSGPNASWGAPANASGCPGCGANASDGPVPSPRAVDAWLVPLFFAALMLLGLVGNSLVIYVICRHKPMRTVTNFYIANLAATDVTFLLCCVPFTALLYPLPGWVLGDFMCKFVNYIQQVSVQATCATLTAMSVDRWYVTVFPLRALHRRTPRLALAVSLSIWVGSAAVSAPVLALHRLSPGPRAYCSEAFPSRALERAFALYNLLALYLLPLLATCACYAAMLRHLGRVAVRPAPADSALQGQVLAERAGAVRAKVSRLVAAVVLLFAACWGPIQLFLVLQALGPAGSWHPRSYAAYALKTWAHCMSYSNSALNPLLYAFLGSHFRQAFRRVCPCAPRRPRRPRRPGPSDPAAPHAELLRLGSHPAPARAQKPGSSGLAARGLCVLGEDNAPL
Summary of the method: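 Agonist mode: intracellular calcium rise tracked at 1 s intervals over 3 min (480/540 nm) immediately after compound addition to dye-loaded KISS1R-HEK293 stable cells. Each compound tested at 15 concentrations in triplicate.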

[5] = G protein-coupled receptor (GPCR) small molecule agonists, calcium flux assay: HEK293 wild type cell line counter screen (AID 1920065)
Summary of the method: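 Calcium flux counter screen: compound added in agonist mode at 15 concentrations in triplicate to dye-loaded parental HEK293 cells. Fluorescence (480/540) read kinetically for 3 min; ATP served as positive control.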

[6] = p53 small molecule agonists, cell-based qHTS assay with human liver microsomes (AID 1963577)
Summary of the method: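 p53RE-bla reporter cells were pre-incubated 5 h at 37 C, then treated with compounds plus human liver microsomes (0.5 mg/mL final) and NADPH (0.5 mg/mL final) for 16 h at 37 C. Beta-lactamase activity was read by LiveBLAzer fluorescence after 2 h at room temperature.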

[7] = p53 small molecule agonists, cell-based qHTS assay with human liver microsomes: qHTS cell viability counter screen (AID 1963579); also: nearly all actives have a fitted effect of over 45% in size
Summary of the method: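 p53RE-bla cells (4,000/well) were pre-incubated 5 h at 37 C, then given compounds in DMSO plus human liver microsomes (0.5 mg/mL final) and NADPH (0.5 mg/mL final) for 16 h at 37 C. Viability was read by CellTiter-Glo luminescence.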

[8] = p53 small molecule agonists, cell-based qHTS assay with rat liver microsomes: qHTS cell viability counter screen (AID 1963580); also: nearly all actives have a fitted effect of over 45% in size
Summary of the method: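 After the beta-lactamase ratio was read, CellTiter-Glo was added to the same wells and luminescence measured at 30 min; cells had been treated 16 h at 37 C with compounds, rat liver microsomes and NADPH (0.5 mg/mL final each).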

[9] = p53 small molecule agonists, cell-based qHTS assay: qHTS cell viability counter screen (AID 1963581); also: nearly all actives have a fitted effect of over 45% in size
Summary of the method: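 Counter screen read by CellTiter-Glo luminescence (ATP content, 30 min at room temperature), run in the same wells as the beta-lactamase reporter read. HCT-116 p53RE-bla cells saw compounds for 16 h at 37 C.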

[10] = p53 small molecule agonists, cell-based qHTS assay (AID 1963582; active = well fitted activation curve with a large enough effect in the signal ratio in the repeat runs, not every such curve was filed as active; the % refers to the signal ratio)
Summary of the method: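 Read-out is beta-lactamase FRET fluorescence after 2 h at room temperature with LiveBLAzer B/G substrate. p53 response element-bla cells were treated 16 h at 37 C with compounds in DMSO, added 5 h after seeding.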

[11] = molecular target: 5-hydroxytryptamine receptor 2A (Homo sapiens) (UniProt P28223); experiment: 5-hydroxytryptamine receptor 2A (HTR2A) small molecule antagonists, cell-based qHTS assay (AID 1963586); also: nearly all actives have a fitted effect of over 45% in size
5-hydroxytryptamine receptor 2A (Homo sapiens), sequence (P28223 whole entry, looked up): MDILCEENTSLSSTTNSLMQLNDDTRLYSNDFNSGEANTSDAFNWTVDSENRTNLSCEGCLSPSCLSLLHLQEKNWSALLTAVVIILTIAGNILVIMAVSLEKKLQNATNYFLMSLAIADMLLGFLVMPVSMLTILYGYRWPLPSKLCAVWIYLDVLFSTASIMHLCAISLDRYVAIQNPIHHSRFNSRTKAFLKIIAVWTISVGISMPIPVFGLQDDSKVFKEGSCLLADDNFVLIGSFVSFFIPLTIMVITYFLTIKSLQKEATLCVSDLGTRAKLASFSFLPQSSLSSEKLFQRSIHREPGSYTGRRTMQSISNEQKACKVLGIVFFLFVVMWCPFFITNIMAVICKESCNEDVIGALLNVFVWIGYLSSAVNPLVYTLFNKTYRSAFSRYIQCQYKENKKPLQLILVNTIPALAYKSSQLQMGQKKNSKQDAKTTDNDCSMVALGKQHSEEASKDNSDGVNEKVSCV
Summary of the method: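 CHO cells stably expressing human HTR2A were plated for 18 h at 37 C, then loaded with calcium dye for 1 h. Compounds were preincubated 5 min at room temperature before DOI (4 nM solution) was added. Kinetic fluorescence was read for 3 min.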

[12] = molecular target: Muscarinic acetylcholine receptor M1 (Homo sapiens) (UniProt P11229); experiment: Cholinergic receptor muscarinic 1 (CHRM1) small molecule antagonists, cell-based qHTS assay (AID 1963588); also: nearly all actives have a fitted effect of over 40% in size
Muscarinic acetylcholine receptor M1 (Homo sapiens), sequence (P11229 whole entry, looked up): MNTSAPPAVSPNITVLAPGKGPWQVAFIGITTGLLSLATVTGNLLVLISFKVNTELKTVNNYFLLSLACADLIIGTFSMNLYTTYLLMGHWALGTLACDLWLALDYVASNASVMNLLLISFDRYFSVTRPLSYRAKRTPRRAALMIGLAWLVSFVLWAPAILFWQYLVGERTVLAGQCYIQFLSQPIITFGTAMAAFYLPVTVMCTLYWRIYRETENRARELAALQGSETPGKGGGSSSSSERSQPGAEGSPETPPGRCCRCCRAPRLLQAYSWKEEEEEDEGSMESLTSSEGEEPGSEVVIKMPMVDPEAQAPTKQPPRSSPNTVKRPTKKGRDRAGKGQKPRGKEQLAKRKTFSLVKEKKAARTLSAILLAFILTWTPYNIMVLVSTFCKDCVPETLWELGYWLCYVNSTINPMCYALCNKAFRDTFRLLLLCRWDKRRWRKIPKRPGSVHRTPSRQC
Summary of the method: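 Compounds were tested at 15 concentrations in three independent runs. Dye-loaded CHRM1-CHO cells were exposed 5 min at room temperature before stimulation by acetylcholine added at 50nM. Intracellular calcium was read kinetically on FDSS for 3 min.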

[13] = molecular target: Muscarinic acetylcholine receptor M1 (Homo sapiens) (UniProt P11229); experiment: Cholinergic receptor muscarinic 1 (CHRM1) small molecule agonists, cell-based qHTS assay (AID 1963589); also: nearly all actives have a fitted effect of over 35% in size
Summary of the method: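 Agonist-mode calcium-flux screen: compounds at 15 concentrations, three independent runs, were pin-transferred onto dye-loaded human CHRM1-CHO cells. Fluorescence was then recorded kinetically every second over minutes.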

[14] = molecular target: Beta-2 adrenergic receptor (Homo sapiens) (UniProt P07550); experiment: Adrenergic beta2 receptor (ADRB2) small molecule antagonists, cell-based qHTS assay (AID 1963592); also: series mostly up to about 92 µM; nearly all actives have a fitted effect of over 50% in size
Beta-2 adrenergic receptor (Homo sapiens), sequence (P07550 whole entry, looked up): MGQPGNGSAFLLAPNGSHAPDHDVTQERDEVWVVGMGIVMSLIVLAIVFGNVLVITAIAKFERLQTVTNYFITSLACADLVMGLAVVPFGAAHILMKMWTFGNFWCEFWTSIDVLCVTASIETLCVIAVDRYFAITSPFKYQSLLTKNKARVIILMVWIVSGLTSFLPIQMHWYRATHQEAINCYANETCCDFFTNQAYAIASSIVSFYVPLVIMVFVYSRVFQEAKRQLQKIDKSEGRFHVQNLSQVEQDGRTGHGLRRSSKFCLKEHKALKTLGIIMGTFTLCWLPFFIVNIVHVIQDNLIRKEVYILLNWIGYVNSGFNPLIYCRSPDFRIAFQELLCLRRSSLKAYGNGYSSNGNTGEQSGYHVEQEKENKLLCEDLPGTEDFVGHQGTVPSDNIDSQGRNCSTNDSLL
Summary of the method: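 Assay format: CHO-ADRB2 cells, 18-20hr seeding at 37C/5% CO2, then compound plus 1nM isoproterenol agonist mix for 0.5hr RT. Homogeneous time-resolved fluorescence cAMP detection after 1hr, expressed as 665/615 nm ratio.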

[15] = molecular target: D(2) dopamine receptor (Homo sapiens) (UniProt P14416); experiment: Dopamine D2 receptor (DRD2) small molecule agonists, cell-based qHTS assay (AID 1963594); also: nearly all actives have a fitted effect of over 35% in size
D(2) dopamine receptor (Homo sapiens), sequence (P14416 whole entry, looked up): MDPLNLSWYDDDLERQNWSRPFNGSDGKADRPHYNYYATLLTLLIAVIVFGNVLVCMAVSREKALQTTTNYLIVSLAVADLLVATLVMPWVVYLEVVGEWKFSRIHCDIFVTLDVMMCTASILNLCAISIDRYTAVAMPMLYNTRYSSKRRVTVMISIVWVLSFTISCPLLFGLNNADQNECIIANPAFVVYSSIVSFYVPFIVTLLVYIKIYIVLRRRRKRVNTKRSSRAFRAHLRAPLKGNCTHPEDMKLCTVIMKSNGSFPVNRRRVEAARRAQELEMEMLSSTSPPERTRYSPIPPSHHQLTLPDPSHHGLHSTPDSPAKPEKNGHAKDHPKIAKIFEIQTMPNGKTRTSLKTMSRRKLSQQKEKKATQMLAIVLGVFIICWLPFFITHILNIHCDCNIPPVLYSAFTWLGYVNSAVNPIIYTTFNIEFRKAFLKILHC
Summary of the method: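 HEK293 cells stably expressing human DRD2, pre-treated with PDE inhibitor Ro20-1724 (0.1 mM final) and compound 10 min at room temperature, then stimulated with NKH477 (200nM […]) for 30 min. cAMP read by HTRF (665/620 nm).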

[16] = molecular target: D(2) dopamine receptor (Homo sapiens) (UniProt P14416); experiment: Dopamine D2 receptor (DRD2) small molecule antagonists, cell-based qHTS assay (AID 1963595; active = well fitted inhibition curve with a large enough effect in the signal ratio in the repeat runs, with a control signal flat; the % refers to the signal ratio)
Summary of the method: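 Human DRD2 antagonist qHTS measuring cAMP by HTRF. The cells are exposed to compound for 10 min, then to NKH477 (200 nM) and quinpirole (12 nM) for 30 min at RT, with Ro20-1724 (0.1 mM) present throughout.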

[17] = cAMP Responsive Elements (CRE) small molecule antagonists, cell-based qHTS assay (AID 1963591; active = well fitted inhibition curve with a large enough effect in the signal ratio in the repeat runs, not every such curve was filed as active; the % refers to the signal ratio)
Summary of the method: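 Antagonist mode: compounds are added alongside the adenylyl cyclase activator NKH477 (0.25 uM final) to CRE-bla HEK293T cells for 3 h. LiveBLAzer FRET substrate, 2 h at room temperature, reports bla expression.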

[18] = p53 small molecule agonists, cell-based qHTS assay with rat liver microsomes (AID 1963578)
Summary of the method: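 p53RE-bla cells were exposed to compounds together with rat liver microsomes (0.5 mg/mL final) and NADPH (0.5 mg/mL final) for 16 h at 37 C, then read by LiveBLAzer beta-lactamase fluorescence after 2 h at room temperature.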

[19] = molecular target: 5-hydroxytryptamine receptor 2A (Homo sapiens) (UniProt P28223); experiment: 5-hydroxytryptamine receptor 2A (HTR2A) small molecule agonists, cell-based qHTS assay (AID 1963587); also: nearly all actives have a fitted effect of over 30% in size; also: potency is read from the fitted curve at half-maximal effect
Summary of the method: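 CHO cells stably expressing human HTR2A, plated 18 h, loaded with calcium dye 1 h at 37 C. Agonist mode: compounds added and intracellular calcium fluorescence recorded kinetically for 2 min at 1 sec intervals.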

[20] = cAMP Responsive Elements (CRE) small molecule agonists, cell-based qHTS assay (AID 1963590)
Summary of the method: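 Agonist mode: compound added to CRE-bla HEK 293T cells (2,000/well, 18 h after plating) for 3 h at 37 C/5% CO2. Reporter activity detected via FRET beta-lactamase substrate, 2 h room-temperature loading.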

SMILES	Potency [1]	Potency [2]	Potency [3]	outcome [4]	outcome [5]	Potency [6]	Potency [7]	Potency [8]	Potency [9]	Potency [10]	Potency [11]	Potency [12]	Potency [13]	Potency [14]	Potency [15]	Potency [16]	Potency [17]	Potency [18]	Potency [19]	Potency [20]
O=C(O)c1cc(O)c2c(c1)C(=O)c1cccc(O)c1C2=O	inactive	inactive	inactive	inactive	inactive	inactive	inactive	inactive	inactive	inactive	inactive	inactive	inactive	inactive	inactive	inactive	–	–	–	–
COc1ccc2[nH]c(S(=O)Cc3ncc(C)c(OC)c3C)nc2n1 (stereo not given)	inactive	21.1 µM (active)	inactive	inactive	inactive	inactive	inactive	inactive	inactive	inactive	inactive	–	inactive	inactive	inactive	inactive	inactive	–	–	–
O=[N+]([O-])c1cccc(I)c1	inactive	inactive	inactive	inactive	inactive	inactive	–	–	inactive	inactive	inactive	inactive	inactive	inactive	inactive	inactive	inactive	inactive	inactive	inactive
CCOc1cc(OCC)c(C(C)=O)cc1OCC	inactive	inactive	inactive	inactive	inactive	inactive	–	–	inactive	–	inactive	–	inactive	inactive	inactive	inactive	–	inactive	inactive	–
CCOC(=O)C(C)O (stereo not given)	inactive	inactive	inactive	inactive	inactive	inactive	inactive	inactive	inactive	inactive	inactive	inactive	inactive	inactive	inactive	inactive	inactive	–	inactive	inactive
O=C1c2ccccc2C(=O)N1CCl	inactive	inactive	inactive	inactive	inactive	inactive	inactive	inactive	inactive	inactive	inactive	inactive	inactive	inactive	inactive	inactive	–	–	inactive	inactive
CC(C)=CCC[C@@](C)(O)[C@H]1CC=C(C)CC1	inactive	inactive	inactive	inactive	inactive	inactive	inactive	inactive	inactive	inactive	inactive	inactive	inactive	inactive	inactive	–	inactive	–	–	inactive
C=CCOc1nc(OCC=C)nc(OCC=C)n1	inactive	inactive	inactive	inactive	inactive	inactive	inactive	inactive	inactive	inactive	inactive	inactive	inactive	inactive	inactive	inactive	inactive	–	–	–
COS(=O)(=O)C(F)(F)F	inactive	71.7 µM (active)	inactive	inactive	inactive	inactive	–	–	inactive	inactive	inactive	–	inactive	inactive	inactive	–	inactive	inactive	inactive	inactive
CC(C)CCCC(=O)O	inactive	inactive	inactive	inactive	inactive	inactive	–	–	inactive	inactive	inactive	inactive	inactive	inactive	inactive	inactive	inactive	inactive	inactive	inactive
CN1CCN(Cc2cc(-c3ccc4[nH]c(=O)oc4c3)co2)[C@@H](c2ccc(F)cc2)C1	26.3 µM (active)	13.2 µM (active)	inactive	inactive	inactive	inactive	–	inactive	–	–	inactive	–	inactive	inactive	–	–	–	inactive	–	–
C=CC(=O)OCCCl	inactive	inactive	inactive	inactive	inactive	inactive	inactive	inactive	inactive	inactive	inactive	inactive	inactive	–	–	inactive	inactive	–	inactive	inactive
CCOc1cc([N+](=O)[O-])c(OCC)cc1N1CCOCC1	inactive	inactive	inactive	inactive	inactive	inactive	inactive	inactive	inactive	inactive	inactive	inactive	inactive	inactive	inactive	–	–	–	inactive	–
CCC=O	inactive	inactive	inactive	inactive	inactive	inactive	inactive	inactive	inactive	inactive	–	inactive	inactive	inactive	–	–	inactive	–	inactive	inactive
CCCCCCCC/C=C\CCCCCCCCN	inactive	inactive	inactive	inactive	inactive	inactive	–	–	–	inactive	–	inactive	inactive	inactive	inactive	inactive	inactive	inactive	21.3 µM (active)	inactive
